DT40 TDP1 CPT: growth inhibition of DT40 Tdp1-/-;hTDP1 cells with camptothecin (screen for TDP1 inhibitors) | chicken DT40 Tdp1-/-;hTDP1 cells + 20 nM CPT, ATP luminescence, 48 h | actives 12% (n = 420,000) | Potency, µM (highest dose often 46.2 µM), for the others: top-dose activity change, negative = growth inhibition, hits mostly inhibitors; further: potency means the concentration at half of the fitted maximal effect; nearly all actives have a fitted effect of over 55% in size
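Chicken DT40 Tdp1-/- cells stably complemented with human TDP1 were seeded at 400 cells/well in medium containing 20 nM camptothecin, exposed to pin-transferred compounds, and grown at 37 °C for at least 48 hr. Viability was read as ATP luminescence.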
HT1080 IDH1KD tx: toxicity to HT-1080 IDH1 knockdown cells (counter line); Potency, µM (titrated, usually from 46.1 µM), for the others: at the top dose activity, negative = toxicity, most hits filed as cytotoxic; actives 2% (n = 360,000); AID 686971; HT-1080 IDH1 knockdown viability, ATP luminescence, 48 h;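 further: potency means the concentration at half of the fitted maximal effect; 0% = DMSO wells and -100% = cell-free medium wells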
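Assay cells: HT-1080 with IDH1 knockdown, 750 per well, RPMI/5% FBS. Exposure: 48 h at 37 °C following 2 h pre-incubation. Read: CellTiter-Glo luminescence; fitted concentration-response, curve class assigned.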
IL1B secr inh: blocks inflammasome-driven IL-1 beta release. actives 4.7% (n = 360,000). THP-1 LPS/ATP IL-1B secretion, AlphaLISA, 16 h; active compounds read low. activity change, % at 57.5 µM; in the data active means activity change below about -50%; inconclusive means mostly about -30% to -49%
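Secreted IL-1B measured by AlphaLISA bead assay after 16 h compound exposure of THP-1 cells; compounds (final up to 57.5 uM) added 1 h before LPS (250 ng/mL) and ATP (1.25 mM) stimulation; lower signal means less secretion.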
TDP1 cell noCPT: qHTS for Inhibitors of human tyrosyl-DNA phosphodiesterase 1 (TDP1): qHTS in cells in absence of CPT. actives 15% (n = 420,000). DT40 Tdp1-/- hTDP1 cells, no CPT, ATP luminescence, 48 h. Potency, µM (doses to about 46.2 µM), inactives show top-dose activity change, negative = growth inhibition, actives largely listed as inhibitors; further: potency means the concentration at half of the fitted maximal effect; nearly all actives have a fitted effect of over 55% in size
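Stably hTDP1-transfected Tdp1-null chicken DT40 cells were treated with library compounds minus camptothecin and grown for at least 48 hr at 37 °C, after which cellular ATP was quantified by luminescence.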
HT1080NT lethal: kills 2HG-producing HT-1080-NT fibrosarcoma cells. HT-1080-NT fibrosarcoma viability, CellTiter-Glo ATP luminescence, 48 h. Potency, µM (doses to about 46.1 µM), without a hit: at the top dose activity, negative = less viability, usual class: cytotoxic. actives 1.6% (n = 360,000);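 further: NT is the 2HG producing partner of a matched IDH1 knockdown line; potency means the concentration at half of the fitted maximal effect; 0% = DMSO-treated cells and -100% = media-only wells without cells; nearly all actives have a fitted effect of over 55% in size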
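A 48-hour cytotoxicity screen used HT-1080-NT cells plated 2 hours before compound delivery. ATP-based CellTiter-Glo luminescence measured viability, normalized to DMSO and no-cell controls.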
ALOX12 inh: ALOX12 (human) lipoxygenase inhibition. AID 1671190. purified 12hLO, xylenol orange hydroperoxide absorbance. actives 1.1% (n = 580,000). Potency, µM (series often up to 108 µM), without a hit: top-dose activity change, negative = inhibition, actives largely listed as inhibitors; further: potency means the concentration at half of the fitted maximal effect
Target sequence (P18054 whole entry, looked up): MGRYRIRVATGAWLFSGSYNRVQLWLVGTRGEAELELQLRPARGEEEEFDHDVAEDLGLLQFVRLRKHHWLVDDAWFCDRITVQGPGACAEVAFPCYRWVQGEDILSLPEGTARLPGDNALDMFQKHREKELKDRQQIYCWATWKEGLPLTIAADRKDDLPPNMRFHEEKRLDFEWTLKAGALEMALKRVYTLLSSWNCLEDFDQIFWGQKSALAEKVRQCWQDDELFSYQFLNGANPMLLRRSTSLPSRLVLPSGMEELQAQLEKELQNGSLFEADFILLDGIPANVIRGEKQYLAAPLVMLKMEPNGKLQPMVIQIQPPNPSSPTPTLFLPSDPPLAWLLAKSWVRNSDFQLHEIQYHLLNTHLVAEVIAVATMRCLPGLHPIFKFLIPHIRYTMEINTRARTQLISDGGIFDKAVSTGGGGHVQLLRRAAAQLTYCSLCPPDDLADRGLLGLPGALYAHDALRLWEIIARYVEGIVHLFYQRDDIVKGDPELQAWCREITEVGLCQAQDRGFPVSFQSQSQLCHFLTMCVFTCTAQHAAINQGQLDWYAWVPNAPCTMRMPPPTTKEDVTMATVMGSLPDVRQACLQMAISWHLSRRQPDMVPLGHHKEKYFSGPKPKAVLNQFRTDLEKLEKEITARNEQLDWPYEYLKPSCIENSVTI
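Purified human 12hLO at 150 nM in 25 mM Hepes, 0.01% Triton X-100, pH 7.0, preincubated 15 min at room temperature with compound. Reaction started with 40 uM arachidonic acid, 30 min at room temperature. Hydroperoxide measured by Fe-xylenol orange, 573/405 nm absorbance ratio.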
The depositor's hits bear a star; i = inactive; ? = inconclusive; · = no result given; ! = a repeat was not active; [ ] = another dose, or the depositor's remark. Only a selection was taken, and hits are over-represented in it overall. Unless noted, the call rests on the fitted dose curve; in most records, active means well fitted curve in the direction sought with a large enough effect; inconclusive means small, poorly fitted or top-dose-only effect, or another doubt; inactive means no such curve, though single readings can be large; an effect the other way counts as inactive or inconclusive. Unless noted, on the % scale 0 is the no-effect control and ±100 the full control effect.

SMILES	DT40 TDP1 CPT	HT1080 IDH1KD tx	IL1B secr inh	TDP1 cell noCPT	HT1080NT lethal	ALOX12 inh
Cc1cc(C)n(-c2ccn(Cc3ccc(Cl)cc3Cl)c(=O)n2)n1	21µM*	-22%	-17	16µM*	-15%	?
Cc1nc(-c2ccc(C#N)cc2)cs1	-24%	7%	13	-17%	7%	32µM*!
COc1ccc(C(=O)/C=C/c2ccccc2OC)c(OC(=O)c2ccc([N+](=O)[O-])cc2)c1	?	9%	-97*	?	11%	0%
C[C@@H](CO)NC(=O)[C@H]1O[C@@H](n2cnc3c(N)ncnc32)[C@H](O)[C@@H]1O	-1%	15%	-3	2%	0%	·
CCc1ccc(C(=O)N2CCN(c3cc(Cl)ccc3C)CC2)s1	·	·	·	·	·	-14%
CN1CCCN(C(=O)[C@H]2C[C@@](C)(C(=O)O)N(C)[C@H]2c2ccccc2Cl)CC1	·	·	·	·	·	26%
COc1ccccc1NC(=O)c1cc2c(n1C)CCN(Cc1cccc(C)c1)C2	·	·	·	·	·	53%
O=C(Cn1cnc([N+](=O)[O-])n1)N/N=C/c1ccccc1O	16µM*	?	166	16µM*	?	-11%
CN(C)c1ccc(CC(=O)N2CCCC(c3cc(C(=O)Nc4ccc(F)c(Cl)c4)no3)C2)cc1 (stereo unspecified)	16µM*	?	-1	23µM*	-25%	-16%
COc1ccc(-c2cn3nc(N4CCCC(C(=O)Nc5cc(C)ccc5C)C4)sc3n2)cc1 (stereo unspecified)	23µM*	·	·	16µM*	·	-16%
Cc1ccc(NC(=O)c2cc(-c3cccnc3)nc3ccc(C)cc23)nc1	·	·	·	·	·	-4%
C=CCNC(=O)/C(C#N)=C/c1c(N2CCN(c3ccccc3)CC2)nc2c(C)cccn2c1=O	6%	13%	55	?	0%	3%
COCCn1c(=N)c(C(=O)NCCc2ccc(OC)cc2)cc2c(=O)n3cccc(C)c3nc21	23µM*	-1%	-5	29µM*	-14%	37%
C=CCNc1n[nH]c(=S)s1	5.2µM*	7%	-13	2.6µM*	10%	?
O=C(/C=C/c1ccc(Br)cc1)c1ccc(NC2=NCCCS2)cc1	9.2µM*	?	-65*	?	?	?
CN(CC(=O)Nc1ccc(N2CCOCC2)cc1)C(=O)CC(c1ccccc1)c1ccccc1	-17%	-4%	-5	-18%	-8%	9%
COc1ccc(-c2csc3nc(-c4ccc(F)cc4)oc(=O)c23)cc1	4%	·	·	-23%	·	-12%
COc1ccc(NC(C)c2ccccc2)cc1 (stereo unspecified)	2%	12%	10	-1%	10%	5%
O=C(NNc1ccc(C(F)(F)F)cc1[N+](=O)[O-])c1ccc(NS(=O)(=O)c2ccc(F)cc2)cc1	?	21µM*	?	23µM*	?	?
O=C1C(NS(=O)(=O)c2cccs2)=C(N2CCN(Cc3ccccc3)CC2)C(=O)c2ccccc21	?	-11%	5	16µM*	-1%	-15%
C[C@H](CO)N1C[C@H](C)[C@H](CN(C)S(=O)(=O)c2cccs2)Oc2ccc(NC(=O)Nc3ccc4c(c3)OCO4)cc2CC1=O	?	?	?	16µM*	?	-28%
O=[N+]([O-])c1ccc(Nc2nc(NCCN3CCOCC3)nc(Nc3ccc(I)cc3)n2)cc1	7.1µM*	·	·	4.5µM*	·	·
CC(C)(C)c1csc(NC(=O)CSc2nc3ccccc3c(=O)[nH]2)n1	18µM*	-26%	17	23µM*	-15%	-3%
O=C(Nc1ccncc1)c1c(Cl)cccc1Cl	9.2µM*	-3%	-61*	?	?	12%
CC1=CC(C)(C)NC(=S)N1c1cccc2ccccc12	?	1%	0	26µM*	6%	-15%
SMILES	DT40 TDP1 CPT	HT1080 IDH1KD tx	IL1B secr inh	TDP1 cell noCPT	HT1080NT lethal	ALOX12 inh
COc1cc(/C=C(/C#N)c2nc3ccccc3[nH]2)ccc1OCc1ccccc1C#N	·	·	·	·	·	11%
O=C(Nc1cc(F)ccc1F)N1CCN(c2ccnc3cc(Cl)ccc23)CC1	4.1µM*	-3%	?	5.2µM*	-8%	0%
CC(C)NS(=O)(=O)c1cc(C(=O)O)cc(-c2ccc(C(=O)N(C)C)cc2)c1	·	·	·	·	·	46%
CCCCn1nnnc1C(c1cc2ccccc2o1)N(C)Cc1ccc(Cl)cc1 (stereo unspecified)	?	-20%	-1	21µM*	-10%	0%
Cn1ncc(N2CCC(NC(=O)CC(C)(C)C)CC2)cc1=O	·	·	·	·	·	51%
CCSc1nnc(NC(=O)C(NC(=O)c2ccc(Cl)cc2)C(C)C)s1 (stereo unspecified)	-18%	1%	2	-15%	1%	0%
CCc1ccc2[nH]c3nc(SCc4nnc(-c5ccc(C)cc5)o4)nnc3c2c1	?	9%	26	?	11%	0%
Cc1ccc(NC(=O)N2CCc3c(c4ccccc4n3CC3CC3)C2)cc1	·	·	·	·	·	361%
Cc1ccc(CNC(=O)CCCCCn2c(=O)[nH]c3ccccc3c2=O)cc1	0.65µM*	·	·	0.82µM*	·	-29%
O=C(Nc1ccc2c(c1)OCO2)C1CCCCN1S(=O)(=O)c1ccccc1 (stereo unspecified)	?	-3%	1	?	1%	0%
COc1cccc(NC(=O)CC2Nc3ccccc3NC2=O)c1 (stereo unspecified)	·	·	·	·	·	16µM*
COc1cccc(C(Nc2ccccc2)c2ccc3ccc(C)nc3c2O)c1 (stereo unspecified)	5.8µM*	7.3µM*	55	5.2µM*	10µM*	-21%
Cc1ccc(NC(=O)CSc2nc(N)c3c4c(sc3n2)CSC(C)(C)C4)cc1	23µM*	?	-30	16µM*	?	-24%
COc1ccc(Cl)cc1/C=C1/C(=O)ON=C1C	?	3%	-9	?	-8%	32µM*
